PubChem BioAssay
Calls of active or inactive are those of the source. Unless noted, the rule behind the calls is not given here.

How the values were obtained:
[1] = compound effects on lung adenocarcinoma cell viability – A549, calcein-AM fluorescence, 48 h, basal, profiling panel (AID 1162); settings: higher = more signal; note: test concentration not given here
[2] = compound effects on differentiated 3T3-L1 adipocyte viability – cell-based, 3T3-L1 adipocytes, calcein-AM fluorescence, 48 h, basal, profiling panel (AID 1163); settings: 3T3-L1 adipocytes viability, higher = more signal; note: test concentration not given here
[3] = compound effects on hepatocellular carcinoma cell viability – HepG2, calcein-AM fluorescence, 48 h, basal, profiling panel (AID 1164); settings: higher = more signal; note: test concentration not given here
[4] = compound effects on multiple myeloma cell viability – MM1S, calcein-AM fluorescence, 48 h, basal, profiling panel (AID 1165); settings: higher = more signal;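 note: viability of MM1S multiple myeloma cells under basal unstimulated conditions; test concentration not given here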
[5] = calcein-AM signal in unstimulated myeloma cells – cell-based, calcein-AM fluorescence, 48 h, PK04 Diversity Set, profiling panel (AID 1166); settings: RPMI8226 myeloma viability, higher = more signal;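 note: cells grown under basal conditions without added stimulus; test concentration not given here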
[6] = JC-1 mitochondrial signal, unstimulated HepG2 cells – cell-based, JC-1 fluorescence, 24 h, 100 nL compound, profiling panel (AID 1167); settings: HepG2 mitochondrial potential, higher = more signal; note: test concentration not given here
[7] = JC-1 mitochondrial signal, unstimulated adipocytes – cell-based, JC-1 fluorescence, 3T3-L1 adipocytes, 24 h, 100 nL compound, profiling panel (AID 1168); settings: JC-1 mitochondrial fluorescence, higher = more signal, called active from +8 up or from −8 down; note: test concentration not given here
[8] = JC-1 mitochondrial signal, unstimulated myeloma cells – cell-based, JC-1 fluorescence, RPMI8226, 24 h, 100 nL compound, profiling panel (AID 1169); settings: JC-1 mitochondrial potential fluorescence, higher = more signal; note: test concentration not given here
[9] = JC-1 mitochondrial signal, unstimulated MM1S myeloma – cell-based, JC-1 fluorescence, 24 h, 100 nL compound, profiling panel (AID 1170); settings: MM1S mitochondrial potential, higher = more signal; note: test concentration not given here
[10] = resazurin metabolic signal in A549 cells – cell-based, resazurin fluorescence, 24 h, PK04 Diversity Set, profiling panel (AID 1171); settings: A549 viability, higher = more signal, called active from +8 up or from −8 down; note: test concentration not given here
[11] = resazurin metabolic signal in HepG2 cells – cell-based, resazurin fluorescence, 24 h, PK04 Diversity Set, profiling panel (AID 1172); settings: HepG2 viability, higher = more signal; note: test concentration not given here
[12] = budding yeast growth changes without added modifier – OD600, strain BY4716, 24 h, basal condition, primary screen (AID 1173); settings: S. cerevisiae BY4716 growth, OD600, 24 h; higher = more signal, called active from +8 up or from −8 down
[13] = viability profiling in MM1S myeloma cells – cell-based, resazurin fluorescence, basal, 24 h, PK04 Diversity Set, profiling panel (AID 1174); settings: higher = more signal, called active from +8 up or from −8 down; note: test concentration not given here
[14] = molecular target: Dihydroorotate dehydrogenase (quinone), mitochondrial (Plasmodium falciparum (isolate 3D7)) (UniProt Q08210); assay: inhibition of P. falciparum DHODH – biochemical, C-terminal His tag, absorbance 600 nm, primary screen (AID 1175); settings: PfDHODH enzyme, DCIP absorbance 600 nm; higher = more signal, called active from +8 up or from −8 down;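 note: recombinant parasite enzyme with a five histidine tag at its C terminus; test concentration not given here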
Dihydroorotate dehydrogenase (quinone), mitochondrial (Plasmodium falciparum (isolate 3D7)), sequence (Q08210 whole entry, looked up): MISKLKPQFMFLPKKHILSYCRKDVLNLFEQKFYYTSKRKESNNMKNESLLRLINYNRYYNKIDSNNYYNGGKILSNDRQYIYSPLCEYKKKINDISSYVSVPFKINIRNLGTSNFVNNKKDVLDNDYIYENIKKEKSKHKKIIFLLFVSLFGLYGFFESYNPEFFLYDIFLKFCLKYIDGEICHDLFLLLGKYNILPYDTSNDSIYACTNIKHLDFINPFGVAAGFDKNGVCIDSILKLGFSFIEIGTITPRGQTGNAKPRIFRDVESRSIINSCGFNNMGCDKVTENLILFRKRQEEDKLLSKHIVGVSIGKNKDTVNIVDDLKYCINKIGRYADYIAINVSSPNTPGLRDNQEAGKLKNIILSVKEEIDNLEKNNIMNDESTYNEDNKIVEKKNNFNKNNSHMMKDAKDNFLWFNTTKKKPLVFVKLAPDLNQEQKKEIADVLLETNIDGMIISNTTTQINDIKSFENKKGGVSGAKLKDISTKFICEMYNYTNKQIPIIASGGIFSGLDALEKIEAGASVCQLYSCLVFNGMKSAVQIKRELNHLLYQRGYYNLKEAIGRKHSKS

[15] = inhibition of PAO1 biofilm formation – strain PAO1, LB-PBS medium, absorbance 600 nm, primary screen (AID 1176); note: test concentration not given here; settings: P. aeruginosa PAO1 growth/biofilm, A600, 12 h; higher = more signal
[16] = growth modulation of vineyard yeast isolate – strain RM11-1a, OD600, basal, 24 h, primary screen (AID 1177);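 note: cultures grown under basal conditions with no added stressor; test concentration not given here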; settings: S. cerevisiae RM11-1a growth, OD600, 24 h; higher = more signal, called active from +8 up or from −8 down
[17] = growth of efflux-deficient E. coli DRC39 – strain DRC39, OD650, 24 h, E. coli filamentation inducers, primary screen (AID 1178);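 note: growth measured as culture turbidity by optical density at 650 nm; test concentration not given here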; settings: E. coli DRC39 acrAB, higher = more signal, called active from +8 up or from −8 down
[18] = growth of efflux-deficient E. coli DRC39 – strain DRC39, OD650, 48 h, E. coli filamentation inducers, primary screen (AID 1179);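 note: screen aims at cell division blockers that make cells filament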; settings: E. coli DRC39 delta-acrAB growth, higher = more signal, called active from +8 up or from −8 down
[19] = viability profiling in RPMI8226 myeloma cells – cell-based, resazurin fluorescence, basal, 24 h, PK04 Diversity Set, profiling panel (AID 1180); settings: higher = more signal;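 note: RPMI8826 multiple myeloma cell line at 5000 cells per well; test concentration not given here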
[20] = molecular target: E3 ubiquitin-protein ligase XIAP (Homo sapiens) (UniProt P98170); assay: small molecules binding XIAP protein – biophysical, small-molecule microarray, fluorescence 635 nm, primary screen (AID 1181); settings: higher = more signal;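 note: score merges 667 nm emission and signal to noise over triplicate slides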
E3 ubiquitin-protein ligase XIAP (Homo sapiens), sequence (P98170 whole entry, looked up): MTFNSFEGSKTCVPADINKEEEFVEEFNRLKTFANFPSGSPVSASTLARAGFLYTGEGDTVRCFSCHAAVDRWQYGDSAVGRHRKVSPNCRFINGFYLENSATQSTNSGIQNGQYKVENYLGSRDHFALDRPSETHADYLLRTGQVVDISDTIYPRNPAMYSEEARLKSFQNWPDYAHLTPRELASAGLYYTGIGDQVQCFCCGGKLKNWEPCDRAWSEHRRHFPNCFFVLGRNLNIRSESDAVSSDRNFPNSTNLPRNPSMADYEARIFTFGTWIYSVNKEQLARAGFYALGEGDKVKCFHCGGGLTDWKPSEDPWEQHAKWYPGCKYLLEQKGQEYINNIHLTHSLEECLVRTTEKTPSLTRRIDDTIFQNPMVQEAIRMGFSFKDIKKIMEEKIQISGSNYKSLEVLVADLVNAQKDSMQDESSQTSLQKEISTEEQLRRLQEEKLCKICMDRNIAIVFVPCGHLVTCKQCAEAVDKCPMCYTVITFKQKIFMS

Structure (SMILES) | z-score [1] | z-score [2] | z-score [3] | z-score [4] | z-score [5] | z-score [6] | z-score [7] | z-score [8] | z-score [9] | z-score [10] | z-score [11] | z-score [12] | z-score [13] | composite z-score [14] | z-score [15] | z-score [16] | z-score [17] | z-score [18] | z-score [19] | composite z-score [20]
C=CC[C@@H](OC(=O)Nc1ccc(SC)cc1)c1ccc(O)c(F)c1 | 1.12 | -0.475 | -0.889 | -2.14 | -1.75 | -2.43 | 4.4 (inactive) | -0.343 | -1.04 | -0.68 (inactive) | -0.227 | -15.5 (active) | -2.32 (inactive) | -1.9 (inactive) | 1.57 (inactive) | -6.97 (inactive) | 1.75 (inactive) | 1.38 (inactive) | -0.872 | -0.02
COc1cccc(C)c1NC(=O)O[C@H]1[C@H](OC(=O)Nc2ccccc2-c2ccccc2)[C@H](OC(=O)Nc2ccccc2-c2ccccc2)[C@@H](OC)O[C@@H]1CO | -0.889 | 0.328 | 0.56 | -0.632 | -2.77 | -0.214 | 1.33 (inactive) | 0.198 | 0.143 | -1.11 (inactive) | -0.589 | -0.342 (inactive) | -1.13 (inactive) | -0.0569 (inactive) | 1.11 (inactive) | 1.25 (inactive) | -0.469 (inactive) | 0.0517 (inactive) | -0.575 | 0.248
CN(C)CCCCCCNC(=O)[C@@H]1C[C@@H]2C(=O)N3CCC[C@H]3C(=O)N2[C@@H]1c1cccc(OCCO)c1 | -0.84 | -0.314 | -0.679 | -0.592 | -0.156 | -1.06 | 0.444 (inactive) | 0.605 | 0.784 | -0.954 (inactive) | -2.4 | 0.451 (inactive) | -0.727 (inactive) | -0.595 (inactive) | -0.267 (inactive) | 0.363 (inactive) | 0.0047 (inactive) | -0.391 (inactive) | -0.946 | -0.0062
C[N+](C)(C)CCCCCCNC(=O)[C@@H]1C[C@@H]2C(=O)N3CCC[C@H]3C(=O)N2[C@@H]1c1ccc(O)cc1 | -0.134 | -0.329 | -0.526 | -0.403 | -0.106 | -1 | -0.362 (inactive) | -0.101 | -0.637 | 1.78 (inactive) | 1.4 | -0.827 (inactive) | 1.02 (inactive) | -1.53 (inactive) | -0.984 (inactive) | -0.0176 (inactive) | 0.0464 (inactive) | -0.207 (inactive) | 0.441 | -0.169
CCOC(=O)C[C@H]1[C@H](OC(=O)c2cc3ccccc3oc2=O)[C@@H](NC(=O)CC(C)C)c2cc(OCCCO)ccc2N1C(=O)c1ccc2ccccc2n1 | -0.326 | -0.166 | 0.311 | -0.18 | 0.156 | -0.858 | -0.415 (inactive) | -0.272 | -0.692 | -0.103 (inactive) | -0.792 | 0.738 (inactive) | -0.043 (inactive) | 0.544 (inactive) | 0.555 (inactive) | 1.44 (inactive) | -0.463 (inactive) | -0.416 (inactive) | -0.493 | -0.102
COC(=O)c1c(CC[C@@H](CO)NC(=O)N2CCC[C@H]2Cn2cc(C3(O)CCCCC3)nn2)oc(C(C)=O)c1C(=O)OC | -0.615 | 0.209 | -0.513 | 0.205 | 0.577 | 0.223 | -0.629 (inactive) | -0.667 | -0.38 | -0.168 (inactive) | -0.089 | -0.212 (inactive) | -0.66 (inactive) | -0.0366 (inactive) | -0.546 (inactive) | -0.37 (inactive) | 0.294 (inactive) | -0.0642 (inactive) | -0.302 | -0.0448
COC(=O)C(CC#Cc1ccc2c(c1)[C@]1(C(=O)N2)[C@H](c2ccc(O)cc2)N2[C@H](c3ccccc3)[C@H](c3ccccc3)OC(=O)[C@H]2[C@@H]1C(=O)NC[C@H](O)c1ccccc1)C(=O)OC | -0.857 | -0.909 | -0.045 | -1.58 | -1.83 | -2.42 | -0.837 (inactive) | -0.829 | -0.633 | -0.407 (inactive) | -0.0495 | 0.677 (inactive) | -0.275 (inactive) | -3.93 (inactive) | 0.87 (inactive) | 0.379 (inactive) | 0.062 (inactive) | -0.138 (inactive) | -1.37 | -0.0013
COC(=O)[C@]1(CCS(=O)(=O)c2ccccc2)N=C(c2ccc(OCCCO)cc2)O[C@@H]1c1ccccc1N=[N+]=[N-] | -1.49 | 1.78 | -2.18 | -2.8 | -3.33 | 0.811 | -0.294 (inactive) | -1.13 | 0.546 | -3.46 (inactive) | -1.28 | 0.141 (inactive) | -3.19 (inactive) | 1.02 (inactive) | 0.963 (inactive) | 2.53 (inactive) | 0.548 (inactive) | -0.718 (inactive) | -2.26 | -0.0502
COC(=O)[C@@H]1N=C(c2ccc(OCCCO)cc2)O[C@@H]1C | 0.0963 | -0.317 | 0.958 | 0.916 | -0.086 | 0.5 | 0.797 (inactive) | -0.155 | -1 | -0.155 (inactive) | 0.38 | 0.0443 (inactive) | -0.341 (inactive) | -0.403 (inactive) | -0.689 (inactive) | 0.895 (inactive) | 0.52 (inactive) | 1.13 (inactive) | 0.945 | 0.105
